# Screening results deposited in PubChem BioAssay by National Center for Advancing Translational Sciences (NCATS).
# APEX1 inh: qHTS Assay for Inhibitors of the Human Apurinic/apyrimidinic Endonuclease 1 (APE1); DNA repair nuclease/redox regulator APEX1 (Homo sapiens), P27695; recombinant APE1, TAMRA/BHQ-2 abasic DNA cleavage fluorescence; Potency, µM (doses to about 65.8 µM), inactives show top-dose activity change, negative = inhibition, hits mostly inhibitors; 0.35% of 350,000 active;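 also: plate controls were vehicle for no effect and reference inhibitor for full effect; nearly all actives have a fitted effect of over 55% in size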
#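 Kinetic fluorescence read (525 ex/598 em nm, three reads 60 s apart) of AP-site incision; signal = third minus first read. Enzyme 0.75 nM, dual-labelled THF duplex 50 nM, compound preincubation 15 min RT.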
# L3MBTL1 inh-1: qHTS Assay for the Inhibitors of L3MBTL1 | AlphaScreen L3MBTL1–H3K9me1 peptide binding | Potency, µM (doses to about 57.1 µM), for inactives: at the highest dose activity, negative = inhibition, usual class: inhibitors | 0.66% of 230,000 active | AID 485360, 2010; also: % is scaled to controls: 0 for no effect and ±100 for the full control effect; nearly all actives have a fitted effect of over 60% in size
# Target sequence (Q9Y468 whole entry, looked up): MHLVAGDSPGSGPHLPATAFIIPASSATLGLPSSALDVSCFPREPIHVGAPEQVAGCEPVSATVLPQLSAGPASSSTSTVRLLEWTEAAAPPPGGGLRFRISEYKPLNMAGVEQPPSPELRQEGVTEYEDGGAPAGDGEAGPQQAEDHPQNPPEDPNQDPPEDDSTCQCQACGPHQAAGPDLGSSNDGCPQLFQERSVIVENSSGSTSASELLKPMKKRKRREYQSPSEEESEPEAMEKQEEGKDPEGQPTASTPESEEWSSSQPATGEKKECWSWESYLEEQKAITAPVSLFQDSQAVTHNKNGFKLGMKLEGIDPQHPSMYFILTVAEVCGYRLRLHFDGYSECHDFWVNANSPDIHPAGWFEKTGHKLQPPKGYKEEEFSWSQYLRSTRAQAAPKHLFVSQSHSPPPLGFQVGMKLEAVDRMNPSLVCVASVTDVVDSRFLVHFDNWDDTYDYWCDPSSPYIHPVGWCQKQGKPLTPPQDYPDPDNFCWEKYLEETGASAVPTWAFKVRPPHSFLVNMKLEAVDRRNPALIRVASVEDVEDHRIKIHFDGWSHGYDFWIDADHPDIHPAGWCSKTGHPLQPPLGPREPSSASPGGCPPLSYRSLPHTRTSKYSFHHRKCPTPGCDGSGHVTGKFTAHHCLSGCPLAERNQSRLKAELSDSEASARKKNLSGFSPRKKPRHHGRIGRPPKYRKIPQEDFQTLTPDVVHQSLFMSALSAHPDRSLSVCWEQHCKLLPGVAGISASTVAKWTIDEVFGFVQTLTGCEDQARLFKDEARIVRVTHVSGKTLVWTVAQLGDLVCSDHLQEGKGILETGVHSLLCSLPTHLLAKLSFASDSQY
#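 AlphaScreen assay: L3MBTL1 (50 nM final) was preincubated 30 min at room temperature with biotinylated H3(1-15)K9me1 peptide (75 nM final), then 30 min with library compounds; streptavidin donor and nickel chelate acceptor beads (10 ug/mL final) added, 30 min dark.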
# WRN helicase inh-1: qHTS for Inhibitors of WRN Helicase; Bifunctional 3'-5' exonuclease/ATP-dependent helicase WRN (Homo sapiens), Q14191; Potency, µM (titrated, usually from 114 µM), for the others: at the highest dose activity change, negative = inhibition, usual class: inhibitors; WRN helicase unwinding, fluorescent forked duplex, kinetic; 0.46% of 360,000 active; also: % is scaled to controls: 0 for no effect and ±100 for the full control effect; nearly all actives have a fitted effect of over 55% in size
#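 Enzyme (20 nM final) and test compound sit together 15 min at room temperature before substrate addition. Substrate is a single-forked duplex oligonucleotide (100 nM) labelled with fluorophore and quencher, with 2 mM ATP; helicase unwinding raises red fluorescence, read kinetically.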
# BLM helicase inh-1: qHTS Assay for Inhibitors of Bloom's syndrome helicase (BLM) | RecQ-like DNA helicase BLM (Homo sapiens), P54132 | recombinant BLM DNA unwinding, fluorescence dequenching | Potency, µM (series often up to 56.1 µM), for the others: top-dose activity change, negative = inhibition, actives largely listed as inhibitors | 0.2% of 350,000 active;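 also: plate controls were vehicle for no effect and no enzyme for full effect; nearly all actives have a fitted effect of over 35% in size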
# RECQ1 inh-1: qHTS Assay for Inhibitors of RecQ-Like Dna Helicase 1 (RECQ1); ATP-dependent DNA helicase Q1 (Homo sapiens), P46063; RECQ1 DNA unwinding, red fluorescence kinetic read; Potency, µM (doses to about 57.3 µM), inactives show top-dose activity, negative = inhibition, most hits filed as inhibitors; 0.54% of 240,000 active; AID 2549, 2010;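 also: plate controls were vehicle for no effect and no enzyme for full effect; nearly all actives have a fitted effect of over 30% in size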
#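 RECQ1T1 50 nM; forked duplex (20 bp + 30-nt ss tails) 200 nM, ATP 2 mM final; pH 8.0, 2 mM MgCl2, 2.5 ug/ml poly(dI-dC); 15 min compound preincubation; discontinuous kinetic read over 2 h at RT.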
# BLM inh: qHTS Confirmation Assay for Inhibitors of Bloom's syndrome helicase (BLM); shares compounds with BLM helicase inh-1; BLM DNA unwinding, fluorescence quenching, biochemical; Potency, µM, inactives show max response, negative = inhibition, most hits filed as inhibitors; 40% of 220 active;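 also: strand separation dequenches TAMRA so unwinding raises red fluorescence; series mostly up to about 69 µM; % is scaled to controls: 0 for no effect and ±100 for the full control effect; nearly all actives have a fitted effect of over 45% in size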
# RECQ1 inh conf: Confirmation qHTS Assay for Inhibitors of RecQ-Like Dna Helicase 1 (RECQ1); shares compounds with RECQ1 inh-1; RECQ1 helicase DNA unwinding, fluorescence; Potency, µM (highest dose often 229 µM), for inactives: top-dose activity change, negative = inhibition, usual class: inhibitors; 28% of 610 active; also: % is scaled to controls: 0 for no effect and ±100 for the full control effect; nearly all actives have a fitted effect of over 45% in size
# RECQ1 ADP FP: Counterscreen for RECQ1 Inhibitors: ADP Fluorescence Polarization Displacement Assay | shares compounds with RECQ1 inh-1 | ADP fluorescence polarization displacement counterscreen | Potency, µM (series often up to 228 µM), for inactives: top-dose activity change, negative = inhibition, most hits filed as inhibitors | 27% of 530 active | AID 2711, 2010; also: % is scaled to controls: 0 for no effect and ±100 for the full control effect; nearly all actives have a fitted effect of over 45% in size
# RECQ1 inh-2: Confirmation qHTS Assay for Inhibitors of RecQ-Like Dna Helicase 1 (RECQ1) - Round 2 Cherry Picks | shares compounds with RECQ1 inh-1 | recombinant RECQ1 DNA unwinding, red fluorescence | Potency, µM (highest dose often 119 µM), for inactives: top-dose activity, negative = inhibition, most hits filed as inhibitors | 15% of 1,100 active | AID 504841, 2011; also: % is scaled to controls: 0 for no effect and ±100 for the full control effect; nearly all actives have a fitted effect of over 50% in size
# L3MBTL1 inh-2: qHTS Assay for the Inhibitors of L3MBTL1: Hit Validation | L3MBTL1 methyl-lysine binding inhibition, biochemical qHTS | Potency, µM, actives largely listed as inhibitors | 91% of 500 active | shares compounds with L3MBTL1 inh-1 | AID 540279, 2011; also: nearly all actives have a fitted effect of over 70% in size
# L3MBTL1 ctr: qHTS Assay for the Inhibitors of L3MBTL1: Hit Validationin AlphaScreen Counterscreen; Potency, µM (top dose mostly 57.1 µM), for the others: at the top dose activity change, negative = inhibition, actives largely listed as inhibitors; shares compounds with L3MBTL1 inh-1; 500 tested, under 10 active; AID 602224, 2012; AlphaScreen counterscreen, signal inhibition; also: 0% is about no effect
# WRN helicase inh-2: qHTS for Inhibitors of WRN Helicase: Confirmatory Assay for Cherry-picked Compounds; shares compounds with WRN helicase inh-1; WRN helicase DNA unwinding, fluorescence kinetic; Potency, µM (top dose mostly 57.1 µM), without a hit: at the top dose activity, negative = inhibition, most hits filed as inhibitors; 63% of 610 active; AID 720497, 2013; also: nearly all actives have a fitted effect of over 65% in size
# TO DNA binding: qHTS for Inhibitors of WRN Helicase: Thiazole Orange DNA Binding Counterscreen; shares compounds with WRN helicase inh-1; thiazole orange DNA binding displacement, fluorescence; Potency, µM (top dose mostly 57.1 µM), for the others: at the highest dose activity change, negative = inhibition, usual class: inhibitors; 10% of 610 active; AID 720499, 2013;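 also: drop in dye fluorescence marks compound binding to DNA; % is scaled to controls: 0 for no effect and ±100 for the full control effect; nearly all actives have a fitted effect of over 60% in size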
# BLM helicase inh-2: qHTS for Inhibitors of WRN Helicase: BLM Helicase Counterscreen for WRN Inhibitors | Recombinant BLM helicase DNA unwinding, red fluorescence | Potency, µM (titrated, usually from 57.1 µM), for the others: at the top dose activity change, negative = inhibition, actives largely listed as inhibitors | shares compounds with WRN helicase inh-1 | 60% of 610 active; also: nearly all actives have a fitted effect of over 60% in size
# * hit, by the source's call; i = inactive; ? = inconclusive; / = no result shown; ! = not active in a repeat; [ ] = remark or other dose. Compounds with a hit are over-represented: about 0.92% of the library has one in this group of screens. Calls follow the shape of the dose curve; as a rule, active = well fitted curve in the direction sought with a large enough effect; inconclusive = small, poorly fitted or top-dose-only effect, or another doubt; inactive = no such curve, though single readings can be large; an effect the other way counts as inactive or inconclusive. Potency is read from the fitted curve at half-maximal effect.
SMILES,APEX1 inh,L3MBTL1 inh-1,WRN helicase inh-1,BLM helicase inh-1,RECQ1 inh-1,RECQ1 inh-2,others
Cc1ccc(-c2nn3c(C)nnc3s2)cc1NC(=O)c1ccc(-c2cccc(Cl)c2)o1,9%,22µM*,50µM*,-14%,13µM*,?,BLM inh=-12%;RECQ1 ADP FP=29%[91.9 µM];L3MBTL1 inh-2=7.5*;L3MBTL1 ctr=2%
O=[N+]([O-])c1ccc(Nc2nc(Cl)nc(NCCO)n2)cc1,9%,10%,-8%,0%,0%,/,
Cc1c(O)ccc(/C=N/Nc2nc(-c3cccnc3)nc3ccccc23)c1O,-2%,-15%,?,?,20µM*,/,BLM inh=24µM*;RECQ1 inh conf=?;RECQ1 ADP FP=27%[91.9 µM];WRN helicase inh-2=?;TO DNA binding=27µM*;BLM helicase inh-2=?
COc1cccc2c1C(=O)c1c(O)c3c(c(O)c1C2=O)C[C@@](O)(C(=O)CO)C[C@@H]3O[C@H]1C[C@H](N)[C@H](O)[C@H](C)O1,7.1µM*,-14%,56µM*,28µM*,32µM*!,/,BLM inh=41µM*;RECQ1 inh conf=36µM*
CC1=NN(c2ccc(F)cc2)C(=O)C1C(c1cccc(O)c1)c1c(C)[nH]n(-c2ccc(F)cc2)c1=O (stereo unspecified),-5%,-22%,?,-3%,-1%,/,WRN helicase inh-2=-18%;TO DNA binding=-20%;BLM helicase inh-2=-14%
Oc1ccc([C@@H]2CNCCc3c2cc(O)c(O)c3Cl)cc1,?,/,/,?,?,/,BLM inh=?;RECQ1 inh conf=?;RECQ1 ADP FP=7.1µM*
COc1cc(OC)c2c(-c3ccccc3)cc(=O)oc2c1C(CC(=O)N1CCOCC1)c1ccc2c(c1)OCO2 (stereo unspecified),?,/,-7%,-9%,?,/,
CNC(=O)COC(=O)c1cc(-c2ccco2)nc2ccccc12,?,28µM*,79µM*,16µM*,22µM*,?,BLM inh=?;L3MBTL1 inh-2=3.4*;L3MBTL1 ctr=2%;WRN helicase inh-2=15µM*;TO DNA binding=-29%;BLM helicase inh-2=4.8µM*
CCCCN1Cc2c(nc3cc(-c4ccco4)[nH]n3c2=O)C1=O,-8%,28µM*,-11%,18µM*,-8%,/,BLM inh=-6%;L3MBTL1 inh-2=27*;L3MBTL1 ctr=-26%
C[C@@H](CN(C)C[C@H]1C(=O)O[C@@H]2C[C@@]3(C)CCC[C@]4(CO4)C3CC21)[C@H](O)c1ccccc1 (stereo partly specified),0%,/,/,2%,-1%,/,
O=C(CSc1n[nH]c(=O)[nH]c1=O)Nc1ccc2c(c1)C(=O)c1ccccc1C2=O,?,28µM*,32µM*,13µM*,i,/,BLM inh=16µM*;WRN helicase inh-2=8.6µM*;TO DNA binding=12µM*;BLM helicase inh-2=4.3µM*
CC(C)C[C@H](NC(=O)[C@H](CC(C)C)NC(=O)[C@H](CCC(N)=O)NC(=O)[C@H](CO)NC(=O)[C@@H]1CCCN1C(=O)[C@H](CO)NC(=O)[C@H](CO)NC(=O)[C@@H](NC(=O)[C@H](Cc1cnc[nH]1)NC(=O)[C@H](CCC(=O)O)NC(=O)[C@H](Cc1ccc(O)cc1)NC(=O)[C@H](CCCCN)NC(=O)[C@H](CCC(N)=O)NC(=O)[C@H](Cc1ccc(O)cc1)NC(=O)[C@H](CC(=O)O)NC(=O)[C@@H](NC(=O)[C@@H]1CCCN1C(=O)[C@H](CC(=O)O)NC(=O)[C@H](CC(N)=O)NC(=O)[C@H](CC(=O)O)NC(=O)CNC(=O)[C@H](CC(=O)O)NC(=O)[C@@H]1CCCN1C(=O)[C@H](CCC(N)=O)NC(=O)[C@H](Cc1ccc(O)cc1)NC(=O)[C@H](C)NC(=O)[C@H](Cc1c[nH]c2ccccc12)NC(=O)[C@H](Cc1ccccc1)NC(=O)[C@@H](NC(=O)[C@@H](N)CO)[C@@H](C)O)[C@@H](C)O)[C@@H](C)O)C(=O)N[C@@H](C)C(=O)N1CCC[C@H]1C(=O)NCC(=O)N[C@@H](CC(=O)O)C(=O)N[C@@H](Cc1ccc(O)cc1)C(=O)O,0%,/,/,2%,-9%,/,
NCC(=O)N[C@@H](CCCN=C(N)N)C(=O)NCC(=O)N[C@@H](CC(=O)O)C(=O)N[C@@H](CO)C(=O)N1CCC[C@H]1C(=O)O,-1%,/,/,0%,7%,/,
COc1c2ccoc2cc2oc(=O)ccc12,-21%,-3%,-1%,4%,-8%,/,
COc1ccccc1Nc1nc(-c2sc(N)nc2C)cs1,21%,-8%,0%,-5%,/,/,
CCOc1cc(CNC(=O)c2ccc3c(c2)N(C)C(=O)C2CCCCN32)ccc1OC (stereo unspecified),/,/,/,0%,/,/,
C[C@H]1O[C@@H](n2cnc3c(N)ncnc32)C[C@@H]1OP(=O)(O)OP(=O)(O)OP(=O)(O)O,-3%,/,/,2%,-9%,/,
CCc1ccc(C(=O)c2cn(CC(=O)Nc3cccc(OC)c3)c3ccc(OC)cc3c2=O)cc1,28%,-3%,/,20µM*,/,/,BLM inh=20µM*;WRN helicase inh-2=19µM*;TO DNA binding=-6%;BLM helicase inh-2=4.3µM*
C=CC1=C(C(=O)O)N2C(=O)C(NC(=O)Cc3ccccc3)C2SC1 (stereo unspecified),?,/,?,-5%,-10%,/,
NCCCC[C@H](NC(=O)CNC(=O)[C@@H]1CCCN1C(=O)[C@H](Cc1ccc(O)cc1)NC(=O)CN)C(=O)N[C@@H](Cc1ccccc1)C(=O)O,-1%,/,/,-2%,-14%,/,
COc1ccc2nc(-c3ccc(N(C)C)cc3)sc2c1,-2%,/,/,0%,i,/,
N#CC1=C2SCN(Cc3ccco3)CN2C(=O)CC1c1cccc2ccccc12 (stereo unspecified),13%,-5%,-27%,?,?,-10%,
CCOc1ccc(-c2nc(SCC(=O)Nc3ccc(C)c(C)c3)n3[nH]c(=O)cc3n2)cc1,/,/,/,14µM*,/,/,BLM inh=18µM*;WRN helicase inh-2=15µM*;TO DNA binding=9%;BLM helicase inh-2=3µM*
CCOC(=O)c1ccc(N2C(=O)c3n[nH]c(-c4ccco4)c3C2c2ccc([N+](=O)[O-])cc2)cc1 (stereo unspecified),-10%,-31%,-4%,-10%,?,-19%,
